This is a sample that favours compounds with a hit; in the whole collection about 3.2% have one here.
APOBEC3A inh: blocks human APOBEC3A ssDNA deamination; P31941; recombinant A3A, FAM/TAMRA ssDNA deamination fluorescence; inhibition, % at 20 µM; 330,000 compounds, 0.41% hits; AID 493011;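 active = at least 40% inhibition at 20 µM here, with at most 30% in a related deaminase screen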;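 note: plate controls were A3A with DMSO for no effect and wells lacking A3A enzyme for full effect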
Target sequence (P31941 whole entry, looked up): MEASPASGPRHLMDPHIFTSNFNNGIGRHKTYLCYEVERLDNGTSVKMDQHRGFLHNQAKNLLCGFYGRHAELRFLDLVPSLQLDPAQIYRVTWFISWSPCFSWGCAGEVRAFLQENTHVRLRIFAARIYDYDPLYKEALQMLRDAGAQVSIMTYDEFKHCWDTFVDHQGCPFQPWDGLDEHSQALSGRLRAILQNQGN
NTR1 agonist: agonists of human neurotensin receptor NTR1; P30989; NTR1-U2OS beta-arrestin-GFP spot imaging, agonist mode; activation, % at 20 µM; 330,000 compounds, 0.17% hits; AID 493036;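 active = activation at or above 40% of the spot to cytoplasm intensity ratio, with at least 20 cells analyzed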;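 note: 0% = DMSO without peptide and 100% = 100 nM NTR1 peptide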
APOBEC3G inh: APOBEC3G (human) deaminase inhibition. inhibition, % at 20 µM. recombinant A3G, ssDNA deamination FAM/TAMRA fluorescence. Q9HC16. 330,000 compounds, 0.28% hits. AID 493012;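 active = inhibition of at least 40% at 20 µM, with no more than 30% in the related APOBEC3A deaminase screen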;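 note: plate controls were DMSO wells with A3G for no effect and wells lacking A3G enzyme for full effect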
AHR activator: human AHR activation. activation, % at 5 µM. AHR-responsive luciferase reporter cells, luminescence. P35869. 320,000 compounds, 2.5% hits; in the data active = activation above about 47%;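 note: 0% = vehicle wells and 100% = reference agonist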
AHR act confirm: human AHR activation, confirmation. human cells, AHR-responsive luciferase reporter, luminescence. shares compounds with AHR activator. AID 2845. 2,300 compounds, 87% hits. activation, % at 9 µM; in the data active = activation above about 49%;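 note: HepG2 hepatoma cells carrying a DRE-driven firefly luciferase reporter; 0% = vehicle wells and 100% = reference agonist wells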
PXR act counter: counter-screen for AHR activators: human PXR activators; shares compounds with AHR activator; cell-based PXR reporter, luciferase luminescence; activation, % at 11.6 µM; 2,300 compounds, 88% hits; AID 434939; in the data active = activation above about 11%;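 note: human hepatoma DPX-2 cells expressing full-length human PXR; 0% = DMSO and 100% = reference agonist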
APOBEC3A confirm: confirmation of human APOBEC3A DNA deaminase inhibitors; shares compounds with APOBEC3A inh; recombinant A3A, ssDNA deaminase UDG fluorescence assay; inhibition, % at 20 µM; 1,400 compounds, 63% hits; AID 493151;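 active = inhibition reaching a set limit, 80% of the first screen's cutoff, at 20 µM in any replicate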;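 note: plate controls were DMSO wells with A3A for no effect and wells lacking A3A enzyme for full effect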
UDG ctr A3A: UDG inhibition in APOBEC3A counter-screen. shares compounds with APOBEC3A inh. UDG counterscreen, FAM/TAMRA uracil oligo fluorescence. inhibition, % at 20 µM. 1,000 tested, under 10 active; call rule not given here
A3G conf: APOBEC3G (human) deaminase inhibition, confirmed | shares compounds with APOBEC3G inh | recombinant A3G ssDNA deaminase, UDG/FAM-TAMRA fluorescence | inhibition, % at 20 µM | 890 compounds, 72% hits | AID 493152;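 active = inhibition reaching a set limit in any replicate at 20 µM, the limit being 80% of the first screen's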
UDG ctr A3G: inhibits E. coli UDG, flagging false APOBEC3G inhibitors; shares compounds with APOBEC3G inh; UDG counterscreen, FAM/TAMRA oligo fluorescence; inhibition, % at 20 µM; 710 tested, under 10 active;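 active = compounds giving 40% or more inhibition at 20 µM in any one of the three replicates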;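 note: plate controls were DMSO wells with UDG and oligo for no effect and DMSO wells lacking both for full effect; inhibitors lower the FAM signal released by uracil excision and alkaline cleavage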
Target sequence (P12295 whole entry, looked up): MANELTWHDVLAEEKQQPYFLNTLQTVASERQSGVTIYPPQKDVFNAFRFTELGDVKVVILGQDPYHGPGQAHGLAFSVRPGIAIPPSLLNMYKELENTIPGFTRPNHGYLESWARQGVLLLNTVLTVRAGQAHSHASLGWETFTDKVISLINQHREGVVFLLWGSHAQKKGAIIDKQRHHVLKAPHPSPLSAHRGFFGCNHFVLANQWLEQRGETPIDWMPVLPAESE
* hit, by the source's call; / = no result given.

SMILES	APOBEC3A inh	NTR1 agonist	APOBEC3G inh	AHR activator	AHR act confirm	PXR act counter	others
Cc1cc(-c2n[nH]c(=S)n2/N=C/c2sccc2C)n[nH]1	-4	-2	57*	112*	91*	25*	A3G conf=86*;UDG ctr A3G=17
CN(C)CCN1C(=O)C(=O)/C(=C(/O)c2ccccc2)C1c1ccccc1F (configuration not stated)	72*	6	-4	0	/	/	APOBEC3A confirm=-5;UDG ctr A3A=1
NS(=O)(=O)c1ccc(CCNC(=O)Cc2cccs2)cc1	0	0	-8	-1	/	/
Cn1nccc1C(=O)Nc1ccc2c(c1)OCO2	-2	1	-10	104*	60*	19*
O=C1CC(c2ccccc2)CC(O)=C1C=Nc1ccccc1Cl (configuration not stated)	4	3	4	7	/	/
COc1ccc(OC)c2sc(NC(=O)c3ccc(Cl)s3)nc12	-4	6	-4	30	/	/
COc1ccc(Cl)cc1N(CC(=O)Nc1ccc2c(c1)OCO2)S(C)(=O)=O	42*	-1	3	76*	/	/	APOBEC3A confirm=8
CN1C(=O)[C@H]2[C@@H](/C=C/c3ccccc3)N3C(=O)CN(Cc4ccccn4)C(=O)[C@@]3(C)[C@H]2C1=O	0	0	-7	1	/	/
Cc1cc(C)c(C#N)c(OCC(=O)c2ccc(Br)cc2)n1	-1	6	-2	101*	106*	20*
Cc1cccc(C(=O)O/N=C(\N)c2cccc([N+](=O)[O-])c2)c1	1	0	-11	6	/	/
Cn1c(C(=O)N2CCCCCC2)cc2c(=O)n(C)c3ccccc3c21	-1	7	-5	27	/	/
Cc1c(C(=O)OC(C)C(C)C[N+](C)(C)C)oc2ccccc12 (configuration not stated)	83*	-1	24	2	/	/	APOBEC3A confirm=81*;UDG ctr A3A=-3
COc1ccccc1C(=O)NCC(=O)N/N=C/c1cn[nH]c1-c1ccccc1	-2	0	1	156*	111*	12*
CCN(CC)S(=O)(=O)c1cc(OC)c(Cl)cc1OC	-2	1	-4	-1	/	/
CCCOc1ccc(/C=c2\sc3nc(-c4ccco4)nn3c2=O)cc1OCC	74*	1	21	19	/	/	APOBEC3A confirm=30*;UDG ctr A3A=-3
c1ccc(-c2nc3ccccc3[nH]2)nc1	0	-1	0	17	/	/
Cn1nc2c3cc(F)ccc3n(Cc3ccc(F)cc3)cc-2c1=O	-1	-1	-6	3	/	/
S=c1[nH]c(-c2ccccc2)cn1/N=C/c1cccnc1	-9	0	50*	82*	102*	17*	A3G conf=73*;UDG ctr A3G=2
Cc1cccc2nc(C(=O)Nc3cc(Cl)ccc3-n3cncn3)cn12	49*	1	9	88*	88*	30*	APOBEC3A confirm=36*;UDG ctr A3A=-1
O=S(=O)(NCc1ccco1)c1ccc(Cl)nc1	-3	0	-8	0	/	/
CC(=O)OCCCCCCCCCCC[N+]1(C)CCCCC1	79*	0	20	3	/	/	APOBEC3A confirm=73*;UDG ctr A3A=2
CC1=C(N2CCCCC2)CCC1=O	1	0	-5	-1	/	/
Cc1c(C(=O)O)oc2c(F)cccc12	-3	0	-6	0	/	/
Cc1cccc(OCCn2c(=S)[nH]c3ccccc32)c1	8	4	62*	81*	90*	74*	A3G conf=46*;UDG ctr A3G=-1
COc1ccc(OC)c2c1C(=O)C(Cl)=C(Cl)C2=O	-6	-3	88*	137*	-4	-7	A3G conf=92*;UDG ctr A3G=-2
SMILES	APOBEC3A inh	NTR1 agonist	APOBEC3G inh	AHR activator	AHR act confirm	PXR act counter	others
CN(C)/C=C(/C(=O)c1ccc(Cl)c(Cl)c1)S(C)(=O)=O	-2	-1	-4	-2	/	/
COC(=O)CCCCCCCCC(O)CN(C)C (configuration not stated)	1	1	0	2	/	/
CC(OC(=O)c1cccc([N+](=O)[O-])c1)C(=O)NCc1ccc2c(c1)OCO2 (configuration not stated)	49*	3	-4	5	/	/	APOBEC3A confirm=-6;UDG ctr A3A=-3
C=CCn1c(SCC(=O)N2CCOCC2)nc2c([nH]c3ccccc32)c1=O	0	0	-12	88*	92*	77*
O=[N+]([O-])c1ccc(S(=O)(=O)NCC(c2ccco2)N2CCc3ccccc3C2)cc1 (configuration not stated)	77*	2	-7	2	/	/	APOBEC3A confirm=-2;UDG ctr A3A=-3
CCCCn1c(N)c(N(CCC(C)C)C(=O)c2ccc(N3CCCC3=O)cc2)c(=O)[nH]c1=O	43*	0	-1	-2	/	/	APOBEC3A confirm=18;UDG ctr A3A=3
O=C(c1cc(COc2ccc(F)cc2F)on1)N1CC2C[C@@H]3CC1C[C@H](C2)C3	-4	6	-2	4	/	/
O=C(Nc1cccnc1)Nc1cc(Cl)cc(Cl)c1	-1	4	-6	113*	62*	/
CC(=O)/C=C1/C(=O)Nc2ccccc21	4	7	-3	13	/	/
CCOC(=O)c1sc2nc(N3CCOCC3)c3c(c2c1N)CCCC3	-8	2	-8	1	/	/
CC(=O)N(CCc1cccc(C)c1)Cc1cc2ccc(C)cc2[nH]c1=O	2	1	1	9	/	/
CCc1cccc(CC)c1NC(=S)/C(=C(\[O-])c1ccc(Cl)s1)[n+]1ccccc1	-1	5	5	1	/	/
CCCSc1nc2cc(C)c(C)cc2n1CC(C)O (configuration not stated)	1	0	-5	10	/	/
Cc1ccc2nc(NC(=O)c3ccccc3F)sc2c1	-4	1	1	1	/	/
O=C(Nc1cccc2nsnc12)c1ccc2c(c1)OCO2	1	4	2	118*	127*	30*
Cc1nc(-c2ccccn2)sc1C(=O)Nc1ccc(F)cc1F	-2	2	0	95*	44	26*
Cc1ccc(-n2sc3ccccc3c2=O)cc1	2	-1	77*	80*	74*	30*	A3G conf=71*;UDG ctr A3G=-4
Cc1cccc(NC2SC(=O)NC2=O)c1 (configuration not stated)	-1	0	-13	3	/	/
Cc1ccsc1/C=C/c1ccc2ccccc2n1	1	1	-3	42	/	/
